In PubChem BioAssay AID1619 (SRMLSC, 2009):
The campaign covered roughly 220,000 compounds. About 830 (0.38%) were called active.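 Rule for the calls: active = compound inhibiting the enzyme by more than half at any dose during confirmatory dose-response retesting; inconclusive = strong single-dose inhibitors picked by rank but not retested; inactive = the rest.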 Only a sample is shown. Potency and affinity values are given separately.

Biological target: Leucine aminopeptidase (Plasmodium falciparum (isolate 3D7)) (UniProt Q8IL11)
Assay: P. falciparum M17LAP inhibitors, primary screen, biochemical, fluorogenic H-Leu-NHMec substrate, 1536-well (AID 1619);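 note: plate controls were full reaction with DMSO carrier for no effect and no enzyme background for full effect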
Conditions: recombinant M17LAP, H-Leu-NHMec fluorogenic kinetic assay; at 30 µM; stronger effect = higher value

Sequence of Leucine aminopeptidase (Plasmodium falciparum (isolate 3D7)) (Q8IL11 whole entry, looked up): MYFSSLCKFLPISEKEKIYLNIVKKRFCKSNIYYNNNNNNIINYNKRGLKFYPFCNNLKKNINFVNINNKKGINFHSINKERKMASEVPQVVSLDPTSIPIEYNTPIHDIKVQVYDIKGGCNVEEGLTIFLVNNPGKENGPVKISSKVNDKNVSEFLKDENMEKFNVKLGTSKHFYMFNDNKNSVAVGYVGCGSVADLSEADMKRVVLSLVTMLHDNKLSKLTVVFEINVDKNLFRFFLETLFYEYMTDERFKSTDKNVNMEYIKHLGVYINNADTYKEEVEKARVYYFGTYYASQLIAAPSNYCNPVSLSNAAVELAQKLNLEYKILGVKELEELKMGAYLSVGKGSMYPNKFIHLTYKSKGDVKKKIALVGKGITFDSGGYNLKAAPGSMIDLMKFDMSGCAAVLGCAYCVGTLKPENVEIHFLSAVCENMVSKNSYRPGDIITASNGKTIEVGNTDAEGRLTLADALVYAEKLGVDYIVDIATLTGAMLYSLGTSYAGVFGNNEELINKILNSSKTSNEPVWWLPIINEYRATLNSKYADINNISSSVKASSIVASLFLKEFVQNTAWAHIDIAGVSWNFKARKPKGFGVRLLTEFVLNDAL

inhibition, inactive:
CCCC(C)c1nnc(NC(=O)C(=O)OCC)s1 (stereo not given) 2.47%, O=C(NNS(=O)(=O)c1ccccc1)c1cccnc1 1.34%, O=C(NC(=S)NNS(=O)(=O)c1ccc(Cl)cc1)c1cccnc1 20%, O=C(NC(=S)NNS(=O)(=O)c1ccccc1)c1ccc([N+](=O)[O-])cc1 21.4%, O=C(NNC(=S)NC(=O)c1ccccc1[N+](=O)[O-])c1ccccc1[N+](=O)[O-] 51.9%, CCOC(=O)C1C(=O)C=C(Nc2ccccc2F)CC1c1ccccc1 (stereo not given) 10.8%, CCOC(=O)C(C(=O)OCC)N(C#N)c1nc(OC)nc(N(C)C)n1 3.46%, O=Cc1cccc(Oc2ncccn2)c1 3.35%, CCOC(=O)N1CCC(Nc2c(NCCCN(CC)CC)c(=O)c2=O)CC1 -6.21%, O=C1CCC(=O)N1c1cccc(OS(=O)(=O)c2ccccc2)c1 10.4%, Cc1cc(C(F)(F)F)n2nc(-c3cnn(C)c3C(F)(F)F)c(Br)c2n1 4.73%, O=C(Cc1ccccc1)N[C@@H](Cc1ccc(O)cc1)C(=O)O 7.55%, O=C(NCc1ccccc1)N[C@@H](Cc1ccccc1)C(=O)O 27.9%, NS(=O)(=O)c1ccc(NC(=O)N[C@@H](Cc2ccccc2)C(=O)O)cc1 9.55%, COC(=O)[C@H](Cc1ccccc1)NC(=O)NCc1cccs1 7.7%, COc1ccccc1Nc1nc2ccc(C)cc2cc1C#N 5.31%, COc1ccc(N2CCN(c3nc4ccccc4n3CC(=O)c3ccccc3)CC2)cc1 12.7%, O=C1CS/C(=C/C(=O)c2cccc(Cl)c2)N1 16%, Cc1ccc(S(=O)(=O)/C=C2\NC(=O)CS2)cc1 34.6%, O=C(O)c1ccc(/C=N/NC(=O)c2cc(-c3cccs3)nc3ccccc23)cc1 -43.1%, CC1CCC(N2CCN(c3ncccn3)CC2)CC1 (stereo not given) 1.15%, Cc1ccc(O)c(-c2cc(-c3ccccc3C)[nH]n2)c1 -1.23%, Cc1ccc(-c2cc(-c3ccccc3C)[nH]n2)c(O)c1 9.91%, Cc1ccc(NC(=O)CSC2=C(C#N)C(c3ccco3)C3=C(CC(C)(C)CC3=O)N2)cc1 (stereo not given) 1.21%, C=C(C)C(=O)Oc1ccc(N2C(=O)CCC2=O)cc1 15.3%, O=C(CSc1nc2ccccc2c(=O)n1CCCN1CCOCC1)Nc1cccc(S(=O)(=O)N2CCCCCC2)c1 -0.76%, CCOc1ccccc1NC(=O)N1CCN(S(C)(=O)=O)CC1 -3.49%, CCn1cc(CNC(=O)/C=C/c2cnn(C)c2)c(C)n1 -7.7%, Clc1ccc(-c2n[nH]c3c2CCC3)cc1Cl -3.59%, O=[N+]([O-])c1cccc(-c2ccn[nH]2)c1 0.95%, Nc1cc(-c2cccc([N+](=O)[O-])c2)[nH]n1 10.1%, O=c1cc(O)c(-c2ccc(Cl)c(Cl)c2)c(Cl)[nH]1 4.59%, Cc1ccc([N+](=O)[O-])cc1S(=O)(=O)N1CCCCC1C(=O)O (stereo not given) 11.7%, COc1cccc(CN2CCN(C(=O)CC(C)C)CC2)c1 -2.21%, O=C1CNC(=O)/C(=C/c2ccco2)N1 6.62%, Cc1cc(/C=N/Nc2ccc([N+](=O)[O-])cn2)c(C)n1-c1ccccc1 9.51%, Cc1ccc(-n2c(C)cc(/C=N/Nc3ccc([N+](=O)[O-])cn3)c2C)cc1 -7.78%, Cc1ccnc2nc(C(=O)NCc3cccs3)nn12 -0.8%, NS(=O)(=O)c1ccc(CCNC(=O)C2CCN(S(=O)(=O)c3c(Cl)cccc3Cl)CC2)cc1 1.28%, Cc1cc(C)cc(N(CC(=O)Nc2ccccc2C(=O)N2CCOCC2)S(C)(=O)=O)c1 -5.57%, CC#CCC(CC#CC)c1nc2ccccc2c(=O)n1N -1.78%, Cc1ccc(-c2noc(CCC(=O)NC3CCCc4ccccc43)n2)cc1 (stereo not given) -3.35%, Cc1ccc(Cn2ccc(NC(=O)c3cc(C4CC4)on3)n2)cc1 1.62%, Cc1ccc(Cn2ccc(NC(=O)c3cc(C)on3)n2)cc1 -2.56%, Cc1c(NC(C)c2ccccc2O)c(=O)n(-c2ccccc2)n1C (stereo not given) 3.02%, C/C(=C\C(=O)c1ccc(Br)cc1)Nc1ccc(Cl)cc1 -7.69%, COc1nccnc1NS(=O)(=O)c1ccc(N=Cc2c(C)[nH]n(-c3ccc(Cl)cc3)c2=O)cc1 38.5%, CCc1nnc(NS(=O)(=O)c2ccc(NS(=O)(=O)c3ccc(NC(C)=O)cc3)cc2)s1 35.4%, CCc1nnc(NS(=O)(=O)c2ccc(N3C(=O)c4ccc(C(=O)O)cc4C3=O)cc2)s1 3.4%, Cc1[nH]n(-c2ccccc2)c(=O)c1C=Nc1ccc(S(=O)(=O)Nc2nccs2)cc1 3.82%, Cc1cc(C)nc(NS(=O)(=O)c2ccc(N=Cc3c(C)[nH]n(-c4ccccc4)c3=O)cc2)n1 6.98%, CCc1nnc(NS(=O)(=O)c2ccc(N=Cc3c(C)[nH]n(-c4ccc(Cl)cc4)c3=O)cc2)s1 45.4%, Cc1ccc(-n2[nH]c(C)c(C=Nc3ccc(S(=O)(=O)Nc4nccs4)cc3)c2=O)cc1C -8.94%, COc1ccc(C(=O)Nc2ccc(S(=O)(=O)Nc3nccnc3OC)cc2)cc1OC 16.3%, O=C(CN1CCOCC1)Nc1ccccc1-c1ccccc1 -4.42%, CCOc1ccccc1N1CCN(C(=O)c2c(C)noc2C)CC1 -5.81%, CCC1CCCN1Cn1cnc2c([nH]c3ccc(C)cc32)c1=O (stereo not given) 0.76%, CCCc1nnc(NC(=O)CCC(=O)NCc2ccc(OC)cc2)s1 13.8%, CCCCOc1ccccc1Cn1c(=O)oc2ccc(C)cc21 -14.1%, O=C(CSc1ncccn1)n1c2c(c3ccccc31)CCCC2 0.07%
